Screen size: about 290,000 compounds; about 3,200 (1.1%) were called active. Rule as the data show it: active = inhibition above about 60%; inactive = the rest. The entries come from a sample that favours actives as a whole.
target: Phosphoethanolamine/phosphocholine phosphatase (Homo sapiens) (UniProt Q8TCT1); experiment: PubChem AID 1565; settings: recombinant PHOSPHO1, absorbance phosphatase assay; at 13.3 µM; active compounds read high
Sequence (Q8TCT1 whole entry, looked up): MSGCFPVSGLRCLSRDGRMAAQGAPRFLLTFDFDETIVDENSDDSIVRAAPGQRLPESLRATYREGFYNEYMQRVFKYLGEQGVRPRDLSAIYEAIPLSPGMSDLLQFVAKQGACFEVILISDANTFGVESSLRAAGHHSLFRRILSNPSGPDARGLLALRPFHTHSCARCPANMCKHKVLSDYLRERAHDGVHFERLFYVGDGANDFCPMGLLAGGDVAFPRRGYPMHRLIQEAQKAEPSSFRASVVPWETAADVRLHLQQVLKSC

inhibition, inactive:
COc1ccc(S(=O)(=O)N2CCOC2CNC(=O)C(=O)NCc2ccncc2)cc1C (stereo not drawn) 19.8%
Cc1cc(NC(=O)Nc2c[nH]c(=O)[nH]c2=O)ccc1Br 32.6%
O=C(Cn1ncc2c3ccccc3n(Cc3ccccc3)c2c1=O)NCCCN1CCOCC1 57.9%
Cn1cc(CN2CCC(C(O)CCc3ccccc3)CC2)c(-c2ccccc2F)n1 (stereo not drawn) 28.2%
Cc1cc(CNC(=O)c2cccc([N+](=O)[O-])c2)c2ccccc2n1 -3%
O=C(CN(C(=O)c1csnn1)c1ccc(Br)cc1)NC1CCCC1 26.9%
CSCc1nnc(NC(=O)c2ccc(S(=O)(=O)N3CCCCC3C)cc2)o1 (stereo not drawn) 32.3%
Cc1cccc(C)c1NC(=O)C(Cl)C(=O)c1ccccc1 (stereo not drawn) 20%
Cc1ccc(C(=O)CSc2nnc(Cn3nnc4ccccc43)n2C)cc1 -7.4%
CC(=O)Nc1ccc(NC(=O)c2sc3nc4c(c(-c5ccc(C)cc5)c3c2N)CCC4)cc1 14.1%
COc1ccc(C(=O)OCC(=O)NCCCc2ccccc2)cc1OC 17.9%
CNC(=O)C1CCN(S(=O)(=O)c2c(C)noc2/C=C/c2cccc(C)c2)CC1 34.4%
Cc1ccc(S(=O)(=O)N2CCN(C(=O)N3CCOCC3)CC2)c(C)c1 -7.3%
CCc1nnc(NC(=O)CSCc2cc(=O)n3cc(C)sc3n2)s1 6.8%
Cc1ccc(NC(=O)CCNS(=O)(=O)c2ccc3c(c2)oc(=O)n3C)cc1C -21.8%
CC(=O)N1c2ccc(S(=O)(=O)N3CCCC(C(=O)NCc4ccc(Cl)cc4)C3)cc2CC1C (stereo not drawn) 42.6%
CS(=O)(=O)NCc1ccc(C(=O)NCc2ccccc2)cc1 -10%
Cc1ccc(N(C(=O)c2snc(C(N)=O)c2N)C(C(=O)NCC2CCCO2)c2c[nH]c3ccccc23)cc1 (stereo not drawn) 35.7%
COC(=O)C1CCCCN1C(=O)c1ccc(OC2CCN(C(C)=O)CC2)c(OC)c1 (stereo not drawn) 57.6%
COc1ccc(N(C)C(=O)C2CCN(S(=O)(=O)c3cccc4nsnc34)CC2)cc1 6.8%
CC1=C/C(=N\OS(=O)(=O)c2ccccc2)C=CC1=O -13.3%
N#Cc1c(-c2ccccc2)cc(-c2ccccc2)nc1SCC(=O)O -12.1%
COc1cccc(C(=O)N2CCC(n3nccc3NC(=O)C3CCOC3)CC2)c1 (stereo not drawn) 40.8%
COC(=O)c1ccc(/C=C2/C(=O)Oc3ccccc32)cc1 32.5%
CN(C(=O)CCN1C(=O)/C(=C/c2ccccc2F)SC1=S)C1CCS(=O)(=O)C1 (stereo not drawn) 52.6%
CCn1c(Cc2ccccc2)nnc1SCc1nc2ccccc2c(=O)[nH]1 6.3%
COc1ccc(OC)c(NC(=O)CN(C)CCOc2ccc(Br)cc2)c1 -11.8%
O=C(NCc1ccc(Cl)cc1)c1cc(=O)nc2sc(-c3ccccc3)nn12 19.7%
Oc1ccc(Br)cc1/C=N/Nc1ccccn1 22.9%
COc1ccc(-c2nnc(SCC(=O)c3cccs3)o2)c(OC)c1 28.9%
Cc1cc(C)c(OCC(=O)N/N=C/c2ccco2)c(C)c1 -1.4%
O=C(NCCN1CCCC(O)C1)c1cc(COc2c(F)cccc2F)on1 (stereo not drawn) 54.7%
Cc1c(C(=O)NCC(c2ccco2)N2CCCC2)oc2ccc(Cl)cc12 (stereo not drawn) 7%
COc1cccc2cc(C(N)=O)/c(=N\NC(=O)c3ccccc3)oc12 43.7%
Cc1ccc(C(=O)Oc2coc(CSc3nnc(NC(=O)c4cccs4)s3)cc2=O)cc1C -10.5%
CC1(C)CCc2nc(SCc3ccccc3)c(C#N)cc2C1 15%
O=C(N/N=C\c1cccnc1)c1cc(-c2ccccc2)nc2c(Cl)cccc12 9%
COC(=O)c1ccc(COc2ccc(C#N)cc2)o1 44.1%
O=C(Nc1ccc([N+](=O)[O-])cc1)OCCc1ccccn1 17.9%

inhibition, active:
Cc1ccccc1OCCC(=O)OCC(=O)NC(C)c1ccccc1 (stereo not drawn) 64.7%
COc1ccc(OCc2n[nH]c(=S)n2N)cc1 70.9%
C/C(=N\Nc1cccc(C(=O)O)c1)c1ccc2c(c1)Nc1ccccc1S2 81.3%
CSc1nnc(-c2ccncc2)n1CCCN1CCCC1=O 86.5%
CC(=O)NCC(=O)N1CCC(n2nccc2NC(=O)CCCc2ccccc2)CC1 65.8%
CCCCn1c(SCc2ncc(-c3ccccc3)o2)nc2cc(S(N)(=O)=O)ccc21 75.4%
COc1cc(OC)c(C2=NOC(C(=O)Nc3c(C)n(C)n(-c4ccccc4)c3=O)C2)cc1Cl (stereo not drawn) 64.2%
Cc1cc(=O)[nH]c(S)c1C#N 71.4%
Cc1ccc(S(=O)(=O)C(C#N)c2nc3ccccc3nc2N2CCCC2)cc1C (stereo not drawn) 95.8%
